This is an account of results in PubChem BioAssay.

Experiment [1] is described as follows: small molecules captured by biotinylated probe aFSTL3 – biochemical, small-molecule microarray, fluorescence 635/667, stem cell growth factor project, primary screen (AID 1064).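 Note: measures binding of the biotinylated anti-FSTL3 antibody to printed compounds.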 As to conditions: higher = more signal.
A short description of experiment [2]: binders from COS7 lysate, DM2A8 probe, primary screen, torsin A project, cell lysate, small-molecule microarray, fluorescence 635/667 (AID 1065). As to conditions: higher = more signal, COS7 lysate expressing mutant human TOR1A.
Experiment [3] in a line: small molecules captured by biotinylated probe aFGF2 – biochemical, small-molecule microarray, fluorescence 635/667, stem cell growth factor project, primary screen (AID 1067).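 Note: measures binding of biotinylated aFGF2 protein to printed compounds on slides; z-score merges feature fluorescence and signal-to-noise across triplicate slides.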 As to conditions: higher = more signal.
Experiment [4] is described as follows: small molecules captured by biotinylated probe aFGF10 – biochemical, small-molecule microarray, fluorescence 635/667, stem cell growth factor project, primary screen (AID 1071).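 Note: score merges 667 nm spot intensity and signal to noise from triplicate slides.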 As to conditions: higher = more signal.
Experiment [5] addresses Neurogenic locus notch homolog protein 2 (Homo sapiens) (UniProt Q04721). Kind of experiment: small molecules binding Notch2 protein – biochemical, small-molecule microarray, 635 nm fluorescence, stem cell growth factors, primary screen (AID 1073). As to conditions: higher = more signal.
Experiment [6] has as its target Pro-neuregulin-1, membrane-bound isoform (Homo sapiens) (UniProt Q02297). Kind of experiment: small molecules binding neuregulin-1 protein – biochemical, small-molecule microarray, fluorescence 635/667, psychiatric disease protein project, primary screen (AID 1075).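 Note: score combines 667 nm spot fluorescence with signal to noise.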 As to conditions: NRG1 binding, 635 nm fluorescence, higher = more signal.
The test system of experiment [7] is Neuregulin-1 EGF-like domain. Kind of experiment: small molecules binding NRG1 EGF domain – biochemical, small-molecule microarray, 635 nm fluorescence, primary screen (AID 1081).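 Note: binding of the protein to compounds printed on small-molecule microarray slides.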 As to conditions: higher = more signal.
Experiment [8] can be described thus: FRG1 expression reporter modulators in myotubes – cell-based, C2C12 myotubes, firefly/Renilla luciferase, luminescence, FRG1 inhibition for FSHD, primary screen (AID 1084). As to conditions: FRG1 promoter luciferase, higher = more signal, called active from +8 up or from −8 down.
Experiment [9] in a line: small molecules captured by biotinylated probe aFST – biochemical, small-molecule microarray, fluorescence 635/667, stem cell growth factor project, primary screen (AID 1086).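 Note: score merges 667 nm fluorescence with signal-to-noise of each printed compound spot.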 As to conditions: higher = more signal.
A short description of experiment [10]: binders of probe aHhip on microarray, primary screen, stem cell growth factor project, biochemical, small-molecule microarray, fluorescence 635/667 (AID 1087).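 Note: score merges spot fluorescence at 667nm with spot signal to noise ratio.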 As to conditions: higher = more signal.
In experiment [11] the test system is PRMT1 (protein arginine N-methyltransferase 1). Kind of experiment: small molecules binding arginine methyltransferase PRMT1 – biochemical, small-molecule microarray, 635 nm fluorescence, primary screen (AID 1088).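 Note: binding of Prmt1 protein to compounds spotted on small-molecule microarray slides.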 As to conditions: higher = more signal.
Experiment [12] is described as follows: growth effects on S. cerevisiae YJM789 – YJM789 clinical isolate, OD600, 24 h, basal, primary screen (AID 1089).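 Note: growth of clinical yeast isolate S. cerevisiae YJM 789 seeded 1000 cells per well; test concentration not given here.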 As to conditions: higher = more signal, called active from +8 up or from −8 down.
A short description of experiment [13]: S. pombe growth modifiers, basal conditions – strain 972, OD600, 24 h, no modulator, primary screen (AID 1090).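 Note: basal condition with compound alone and no growth modifier present; test concentration not given here.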 As to conditions: S. pombe 972 growth, higher = more signal, called active from +8 up or from −8 down.
Experiment [14] can be described thus: budding yeast growth modifiers under rapamycin – strain BY4716, OD600, 96 h, primary screen (AID 1091). Note: test concentration not given here. As to conditions: S. cerevisiae BY4716 + rapamycin, higher = more signal, called active from +8 up or from −8 down.
Experiment [15] addresses Torsin-1A-interacting protein 2 (Homo sapiens) (UniProt Q8NFQ8). Kind of experiment: small molecules binding lysate-expressed LULL1 – cell lysate, human LULL1 lysate, 635/667 nm fluorescence, primary screen (AID 1092).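 Note: probe is lysate of COS7 cells overexpressing human LULL1; score merges per-feature 667 nm fluorescence with signal-to-noise.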 As to conditions: small-molecule microarray, hLULL1 lysate binding, 635 nm fluorescence; higher = more signal.
Experiment [16] in a line: optical density change of DRC41 E. coli – strain DRC41, OD650, 24 h, E. coli filamentation project, primary screen (AID 1093).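 Note: MC1000 strain lacking acrAB efflux and sulA so SOS filamentation is blocked; test concentration not given here.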 As to conditions: E. coli DRC41 growth, higher = more signal, called active from +8 up or from −8 down.
Experiment [17] is described as follows: probe aLefty2 binding to arrayed compounds – biochemical, biotinylated probe, 635/667 nm fluorescence, primary screen (AID 1094).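 Note: score merges spot fluorescence near 667 nm with spot signal-to-noise ratio.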 As to conditions: small-molecule microarray, higher = more signal.
For experiment [18], the system named is Noggin (protein binding on small-molecule microarray). Kind of experiment: small molecules binding Noggin protein – biochemical, 635/667 nm fluorescence, primary screen (AID 1095).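 Note: score merges 667 nm feature fluorescence with signal to noise over triplicate slides.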 As to conditions: 635 nm fluorescence, higher = more signal.
Experiment [19] has as its target Neurogenic locus notch homolog protein 3 (Homo sapiens) (UniProt Q9UM47). Kind of experiment: small molecules binding NOTCH3 protein – biochemical, 635/667 nm fluorescence, primary screen (AID 1096). As to conditions: small-molecule microarray, 635 nm fluorescence, higher = more signal.
A short description of experiment [20]: probe aEGFR binding to arrayed compounds – biochemical, biotinylated probe, 635/667 nm fluorescence, primary screen (AID 1097).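 Note: probe is a biotinylated anti-EGFR antibody binding compounds printed on slides; score combines fluorescence near 667 nm and signal to noise of each spot.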 As to conditions: small-molecule microarray, higher = more signal.

Structures are written as SMILES. Calls of active or inactive are those of the source.

Chain of Neurogenic locus notch homolog protein 3 (Homo sapiens) (Q9UM47 whole entry, looked up): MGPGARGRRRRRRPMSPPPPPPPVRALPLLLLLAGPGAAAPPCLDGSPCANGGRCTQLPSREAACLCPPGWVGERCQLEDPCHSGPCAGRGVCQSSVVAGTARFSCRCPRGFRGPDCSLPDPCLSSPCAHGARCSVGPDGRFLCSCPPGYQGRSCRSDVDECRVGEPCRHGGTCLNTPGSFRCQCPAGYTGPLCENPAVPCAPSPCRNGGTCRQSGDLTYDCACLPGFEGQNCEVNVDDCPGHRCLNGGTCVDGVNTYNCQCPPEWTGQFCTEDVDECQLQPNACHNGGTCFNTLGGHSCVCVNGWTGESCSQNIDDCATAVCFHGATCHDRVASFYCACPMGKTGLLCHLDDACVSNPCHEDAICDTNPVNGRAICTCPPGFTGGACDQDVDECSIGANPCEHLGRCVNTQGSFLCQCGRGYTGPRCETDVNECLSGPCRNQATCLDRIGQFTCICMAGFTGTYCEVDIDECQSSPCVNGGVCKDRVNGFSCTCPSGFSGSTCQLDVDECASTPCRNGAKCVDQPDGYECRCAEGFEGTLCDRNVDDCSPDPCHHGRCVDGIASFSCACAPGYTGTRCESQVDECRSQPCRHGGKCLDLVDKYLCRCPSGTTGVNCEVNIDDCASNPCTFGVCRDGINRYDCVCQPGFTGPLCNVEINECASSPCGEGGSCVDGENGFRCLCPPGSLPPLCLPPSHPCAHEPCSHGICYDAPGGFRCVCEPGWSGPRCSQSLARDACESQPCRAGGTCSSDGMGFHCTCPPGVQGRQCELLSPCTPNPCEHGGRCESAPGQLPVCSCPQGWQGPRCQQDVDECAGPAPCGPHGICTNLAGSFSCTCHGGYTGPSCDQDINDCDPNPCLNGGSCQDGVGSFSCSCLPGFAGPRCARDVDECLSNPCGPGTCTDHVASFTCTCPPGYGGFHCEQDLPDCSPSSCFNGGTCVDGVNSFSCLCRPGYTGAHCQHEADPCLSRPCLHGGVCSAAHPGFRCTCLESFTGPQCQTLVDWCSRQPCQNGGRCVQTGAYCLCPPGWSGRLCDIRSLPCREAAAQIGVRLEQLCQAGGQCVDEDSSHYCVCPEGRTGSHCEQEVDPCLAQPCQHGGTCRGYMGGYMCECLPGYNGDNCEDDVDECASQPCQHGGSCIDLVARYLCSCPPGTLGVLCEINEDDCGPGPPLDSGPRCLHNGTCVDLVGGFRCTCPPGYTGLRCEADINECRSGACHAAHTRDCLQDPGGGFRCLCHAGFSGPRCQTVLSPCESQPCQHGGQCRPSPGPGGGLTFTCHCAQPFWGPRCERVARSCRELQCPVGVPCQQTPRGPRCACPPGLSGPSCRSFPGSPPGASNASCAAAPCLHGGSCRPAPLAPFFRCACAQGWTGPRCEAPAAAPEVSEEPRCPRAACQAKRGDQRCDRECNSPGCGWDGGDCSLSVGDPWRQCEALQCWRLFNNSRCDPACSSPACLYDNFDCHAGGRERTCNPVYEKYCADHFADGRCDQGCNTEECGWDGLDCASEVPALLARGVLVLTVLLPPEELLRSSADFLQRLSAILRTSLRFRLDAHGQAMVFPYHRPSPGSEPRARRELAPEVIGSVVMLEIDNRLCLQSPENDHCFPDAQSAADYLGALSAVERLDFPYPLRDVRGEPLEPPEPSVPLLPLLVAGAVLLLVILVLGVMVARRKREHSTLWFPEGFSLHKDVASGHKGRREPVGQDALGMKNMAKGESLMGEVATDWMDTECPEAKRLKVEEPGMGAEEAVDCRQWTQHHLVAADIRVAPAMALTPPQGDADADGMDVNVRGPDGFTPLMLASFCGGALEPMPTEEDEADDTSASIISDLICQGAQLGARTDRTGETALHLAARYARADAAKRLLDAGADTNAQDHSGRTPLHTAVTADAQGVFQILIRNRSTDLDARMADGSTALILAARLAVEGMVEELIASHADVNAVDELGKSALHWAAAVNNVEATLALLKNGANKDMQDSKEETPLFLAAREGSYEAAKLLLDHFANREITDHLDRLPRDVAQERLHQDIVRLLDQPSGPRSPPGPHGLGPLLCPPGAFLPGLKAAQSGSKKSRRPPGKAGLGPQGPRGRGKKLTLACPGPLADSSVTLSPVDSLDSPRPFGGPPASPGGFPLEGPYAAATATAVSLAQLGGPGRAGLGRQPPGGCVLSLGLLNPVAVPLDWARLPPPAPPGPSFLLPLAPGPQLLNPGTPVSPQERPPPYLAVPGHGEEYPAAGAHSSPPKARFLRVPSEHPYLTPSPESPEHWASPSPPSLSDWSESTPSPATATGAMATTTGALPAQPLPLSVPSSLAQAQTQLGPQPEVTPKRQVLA
Chain of Torsin-1A-interacting protein 2 (Homo sapiens) (Q8NFQ8 whole entry, looked up): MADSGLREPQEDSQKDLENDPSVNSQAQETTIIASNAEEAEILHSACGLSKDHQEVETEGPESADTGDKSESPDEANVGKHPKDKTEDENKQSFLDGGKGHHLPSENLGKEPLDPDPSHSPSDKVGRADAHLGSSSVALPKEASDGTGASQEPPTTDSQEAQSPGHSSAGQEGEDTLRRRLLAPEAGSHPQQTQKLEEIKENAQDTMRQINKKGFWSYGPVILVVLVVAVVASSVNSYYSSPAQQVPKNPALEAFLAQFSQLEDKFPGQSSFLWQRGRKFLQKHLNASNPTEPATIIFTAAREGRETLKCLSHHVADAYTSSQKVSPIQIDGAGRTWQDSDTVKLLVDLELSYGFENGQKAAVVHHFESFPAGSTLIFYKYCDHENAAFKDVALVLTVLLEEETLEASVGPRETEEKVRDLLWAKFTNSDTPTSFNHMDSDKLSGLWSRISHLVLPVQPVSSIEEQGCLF
Chain of Pro-neuregulin-1, membrane-bound isoform (Homo sapiens) (Q02297 whole entry, looked up, the tested form may be a part, canonical isoform): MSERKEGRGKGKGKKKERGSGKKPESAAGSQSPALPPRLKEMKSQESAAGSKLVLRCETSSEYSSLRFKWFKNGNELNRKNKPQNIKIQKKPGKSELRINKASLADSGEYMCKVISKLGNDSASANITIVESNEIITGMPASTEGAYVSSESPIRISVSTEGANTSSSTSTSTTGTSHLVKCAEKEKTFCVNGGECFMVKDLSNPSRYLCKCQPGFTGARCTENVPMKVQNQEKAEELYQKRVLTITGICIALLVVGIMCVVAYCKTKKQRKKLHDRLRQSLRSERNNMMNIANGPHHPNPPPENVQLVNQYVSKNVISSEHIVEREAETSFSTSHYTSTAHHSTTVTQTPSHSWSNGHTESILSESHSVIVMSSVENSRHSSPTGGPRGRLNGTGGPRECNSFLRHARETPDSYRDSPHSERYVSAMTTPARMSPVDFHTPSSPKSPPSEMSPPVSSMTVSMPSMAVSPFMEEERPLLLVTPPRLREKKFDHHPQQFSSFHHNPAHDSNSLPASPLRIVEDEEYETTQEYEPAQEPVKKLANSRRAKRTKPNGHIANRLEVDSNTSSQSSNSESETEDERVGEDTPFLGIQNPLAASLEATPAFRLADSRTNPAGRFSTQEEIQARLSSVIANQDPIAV

Consider `COCCOC(=O)N1C(=O)[C@@]2(c3cc(C#CCCO)ccc31)[C@H](c1ccccc1OCCO)N1[C@H](c3ccccc3)[C@H](c3ccccc3)OC(=O)[C@H]1[C@@H]2C(=O)NC[C@H](O)c1ccccc1`, for which the composite z-score is -0.138 in experiment [1]; 2.15 in experiment [2]; -0.105 in experiment [3]; 0.365 in experiment [4]; 0.3 in [5]; 1.12 in experiment [6]. Moreover, the composite z-score is 1.06 in experiment [7]; 0.555 in experiment [9]; 0.0623 in [10]; 1.56 in [11]; 1.29 in experiment [15]; -0.0898 in experiment [17]. Moreover, the composite z-score in experiment [18] is 1.71; in experiment [19], 0.99; in experiment [20] it was 0.0533. For the same compound, the z-score is -2.36 (inactive) in experiment [8]; -0.524 (inactive) in [12]; -1.14 (inactive) in experiment [13]; 2.23 (inactive) in experiment [14]; 3.51 (inactive) in experiment [16].
For `CC(C)NC(=O)[C@@H]1c2ccccc2C(=O)N(Cc2cc(F)cc(C(F)(F)F)c2)[C@H]1c1ccc(CO)cc1`, the composite z-score in experiment [1] is 1.02; in experiment [2], -0.197; in experiment [3], -0.141; in [4], -1.12; in [5] it was -0.636; in experiment [6], 0.433. The composite z-score in [7] was 0.844; in experiment [9], 0.136; in experiment [10] it was -0.149; in experiment [11] it was -0.305; in experiment [15] it was 2.48; in experiment [17] it was 0.0071. The composite z-score in experiment [18] was -1.34; in [19], -0.706; in experiment [20], 0.0629. The z-score in experiment [8] is 0.842 (inactive); in experiment [12] it was -0.354 (inactive); in [13] it was -0.92 (inactive); in [14], -1.17 (inactive); in [16] it was 1.52 (inactive).
Regarding `CC(C)C(=C=CC[C@H](O)c1ccc(OCCO)cc1)C[C@H](O)COCc1ccccc1`, the composite z-score in experiment [1] was -0.254; in experiment [2], 1.75; in experiment [3], -0.128; in experiment [4], 0.411; in experiment [5] it was -0.438; in experiment [6], 0.639. In addition, the composite z-score in experiment [7] was 1.09; in [9], -0.0173; in experiment [10] it was -0.0994; in experiment [11] it was 1.23; in experiment [15], 1.76; in experiment [17], -0.119. Besides, the results for the composite z-score in experiment [18], in experiment [19] and in experiment [20] were 1.51, 0.229 and -0.166, respectively. Moreover, the z-score was -1.37 (inactive) in experiment [8]; 1.09 (inactive) in [12]; -2.45 (inactive) in [13]; -0.668 (inactive) in [14]; 0.775 (inactive) in [16].
Turning to `Cc1ccc(N2C(=O)c3ccccc3[C@](C)(C(=O)NCC(F)(F)F)[C@@H]2c2ccc(CO)cc2)nc1`, the composite z-score in [1] is 1.36; in experiment [2] it was -0.769; in experiment [3], -0.128; in experiment [4] it was -1.14; in experiment [5], -1.22; in [6] it was 1.64. In addition, the composite z-score in experiment [7] is 0.0042; in experiment [9], -0.413; in experiment [10], -0.0423; in experiment [11], -0.973; in [15], -0.916; in [17], -0.0741. In addition, the composite z-score was -1.81 in experiment [18], -2.16 in experiment [19] and -0.352 in experiment [20]. Moreover, the z-score in [8] was 0.0677 (inactive); in experiment [12] it was -0.625 (inactive); in experiment [13], -0.972 (inactive); in [14], -0.286 (inactive); in experiment [16], 1.1 (inactive).
In the case of `COCCOC(=O)N1C(=O)[C@@]2(c3cc(C#CCNC(N)=O)ccc31)[C@H](C(=O)NC[C@H](O)c1ccccc1)[C@H]1C(=O)O[C@H](c3ccccc3)[C@H](c3ccccc3)N1[C@@H]2c1ccc(O)cc1`, the composite z-score in experiment [1] was 0.464; in experiment [2] it was 0.256; in experiment [3] it was -0.031; in experiment [4], 0.462; in experiment [5], -0.26; in experiment [6] it was 0.8. The composite z-score was 0.442 in experiment [7]; 0.24 in experiment [9]; -0.191 in [10]; 1.54 in [11]; 1.5 in experiment [15]; -0.104 in experiment [17]. Further, the figures for the composite z-score in experiment [18], in [19] and in [20] were 0.737, 0.698 and -0.132, respectively. Moreover, the z-score in experiment [8] was 0.803 (inactive); in [12], -0.124 (inactive); in experiment [13], -2.42 (inactive); in experiment [14] it was 0.893 (inactive); in [16], 2 (inactive).
